Results reported in the supplement of paper PMC10849652.
About 8,800 targets were measured; listed, in parts, are those with a hit and a random draw of the rest. About 0.5% of all pairs of compound and target were hits. Unmarked numbers belong to inactive results.

Columns and labels:
Experiment in all cases: log2 fold change, soluble protein after heating vs DMSO (PISA); higher = thermal stabilisation; K562 lysate, 10 uM; active = over 0.2 and 3.5 SD of the protein, either way, in both replicates (recomputed)
alvocidib = compound: CN1CC[C@H](c2c(O)cc(O)c3c(=O)cc(-c4ccccc4Cl)oc23)[C@H](O)C1 [alvocidib]
How it was run: (§1)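 K562 pellets were dounce-homogenised in PBS pH 7.4 with 1 mM MgCl2, and the crude extract at 1 mg/mL protein was treated with 10 μM compound for 30 min. Aliquots were heated for 3 min across 48°C-58°C, pooled, and brought to 0.5% NP-40 at 4°C; soluble protein was the supernatant after 21,000xg for 90 min. Soluble protein was quantified by TMTpro 16plex LC-MS/MS with channel sums equalised, and reported as log2 fold change in thermal stability against DMSO controls, with values from duplicates.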

Tubastatin A = compound: CN1CCc2c(c3ccccc3n2Cc2ccc(C(=O)NO)cc2)C1 [Tubastatin A]
How it was run: as §1

[1] = compound: CNC(=O)C1=CC=CC=C1NC2=NC(=NC=C2Cl)NC3=C(C=C(C=C3)N4CCOCC4)OC
How it was run: as §1

defactinib = compound: CNC(=O)c1ccc(Nc2ncc(C(F)(F)F)c(NCc3nccnc3N(C)S(C)(=O)=O)n2)cc1 [defactinib]
How it was run: as §1

[2] = compound: CNc1nc(-c2ccc3c(N)n[nH]c3c2)cc(N2C[C@@H](C(=O)NC3CCCCC3)CC[C@H]2C)n1
How it was run: as §1

encorafenib = compound: COC(=O)N[C@@H](C)CNc1nccc(-c2cn(C(C)C)nc2-c2cc(Cl)cc(NS(C)(=O)=O)c2F)n1 [encorafenib]
How it was run: as §1

[3] = compound: COC(=O)[C@H](CCSC)NC(=O)C1=C(C=C(C=C1)NC[C@H](CS)N)C2=CC=CC=C2
How it was run: as §1

alisertib = compound: COc1cc(Nc2ncc3c(n2)-c2ccc(Cl)cc2C(c2c(F)cccc2OC)=NC3)ccc1C(=O)O [alisertib]
How it was run: as §1

[4] = compound: COc1cc2nc(-c3cc(F)ccc3O)nc(N[C@@H]3CNC[C@H]3C(C)(C)O)c2cc1OC
How it was run: as §1

gefitinib = compound: COc1cc2ncnc(Nc3ccc(F)c(Cl)c3)c2cc1OCCCN1CCOCC1 [gefitinib]
How it was run: as §1

lapatinib = compound: CS(=O)(=O)CCNCc1ccc(-c2ccc3ncnc(Nc4ccc(OCc5cccc(F)c5)c(Cl)c4)c3c2)o1 [lapatinib]
How it was run: as §1

pictilisib = compound: CS(=O)(=O)N1CCN(Cc2cc3nc(-c4cccc5[nH]ncc45)nc(N4CCOCC4)c3s2)CC1 [pictilisib]
How it was run: as §1

crizotinib = compound: C[C@@H](Oc1cc(-c2cnn(C3CCNCC3)c2)cnc1N)c1c(Cl)ccc(F)c1Cl [crizotinib]
How it was run: as §1

[5] = compound: C[C@H](C1=CC=C(C=C1)C(=O)NC2=C3C=CNC3=NC=C2)N
How it was run: as §1

duvelisib = compound: C[C@H](Nc1ncnc2nc[nH]c12)c1cc2cccc(Cl)c2c(=O)n1-c1ccccc1 [duvelisib]
How it was run: as §1

gandotinib = compound: Cc1cc(Nc2cc(CN3CCOCC3)c3nc(C)c(Cc4ccc(Cl)cc4F)n3n2)n[nH]1 [gandotinib]
How it was run: as §1

tozasertib = compound: Cc1cc(Nc2cc(N3CCN(C)CC3)nc(Sc3ccc(NC(=O)C4CC4)cc3)n2)n[nH]1 [tozasertib]
How it was run: as §1

doramapimod = compound: Cc1ccc(-n2nc(C(C)(C)C)cc2NC(=O)Nc2ccc(OCCN3CCOCC3)c3ccccc23)cc1 [doramapimod]
How it was run: as §1

bafetinib = compound: Cc1ccc(NC(=O)c2ccc(CN3CC[C@H](N(C)C)C3)c(C(F)(F)F)c2)cc1Nc1nccc(-c2cncnc2)n1 [bafetinib]
How it was run: as §1

[6] = compound: Cc1cccc(CC(=O)N2CCc3c2ccc(-c2cn(C)c4ncnc(N)c24)c3F)n1
How it was run: as §1

UniProt O00159, sequence (O00159 whole entry, looked up): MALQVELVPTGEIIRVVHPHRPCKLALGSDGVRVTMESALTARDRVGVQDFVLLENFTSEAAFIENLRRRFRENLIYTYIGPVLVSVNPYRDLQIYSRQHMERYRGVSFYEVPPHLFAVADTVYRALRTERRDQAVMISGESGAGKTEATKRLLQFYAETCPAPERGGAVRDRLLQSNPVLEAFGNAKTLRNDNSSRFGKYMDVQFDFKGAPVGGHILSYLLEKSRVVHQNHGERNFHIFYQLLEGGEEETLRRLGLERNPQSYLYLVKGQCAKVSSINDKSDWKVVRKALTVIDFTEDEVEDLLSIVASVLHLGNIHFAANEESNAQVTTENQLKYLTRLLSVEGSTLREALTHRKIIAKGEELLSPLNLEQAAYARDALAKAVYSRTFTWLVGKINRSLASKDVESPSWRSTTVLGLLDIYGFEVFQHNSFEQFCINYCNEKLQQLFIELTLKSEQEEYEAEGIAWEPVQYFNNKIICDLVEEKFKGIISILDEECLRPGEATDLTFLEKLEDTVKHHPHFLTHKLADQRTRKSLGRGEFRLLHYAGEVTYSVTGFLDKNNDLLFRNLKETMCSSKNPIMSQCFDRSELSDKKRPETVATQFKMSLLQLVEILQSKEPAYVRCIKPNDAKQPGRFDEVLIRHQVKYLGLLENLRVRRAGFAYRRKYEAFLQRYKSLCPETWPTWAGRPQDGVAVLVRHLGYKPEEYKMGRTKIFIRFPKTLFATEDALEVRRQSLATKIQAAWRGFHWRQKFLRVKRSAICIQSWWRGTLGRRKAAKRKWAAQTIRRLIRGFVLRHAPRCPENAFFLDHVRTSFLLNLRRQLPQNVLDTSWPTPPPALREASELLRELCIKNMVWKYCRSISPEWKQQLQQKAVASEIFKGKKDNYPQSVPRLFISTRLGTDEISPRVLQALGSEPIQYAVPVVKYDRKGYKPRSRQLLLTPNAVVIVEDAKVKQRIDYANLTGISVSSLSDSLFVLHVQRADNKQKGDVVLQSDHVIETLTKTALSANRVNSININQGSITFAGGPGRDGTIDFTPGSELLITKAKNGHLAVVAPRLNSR
UniProt Q5SRE5, sequence (Q5SRE5 whole entry, looked up): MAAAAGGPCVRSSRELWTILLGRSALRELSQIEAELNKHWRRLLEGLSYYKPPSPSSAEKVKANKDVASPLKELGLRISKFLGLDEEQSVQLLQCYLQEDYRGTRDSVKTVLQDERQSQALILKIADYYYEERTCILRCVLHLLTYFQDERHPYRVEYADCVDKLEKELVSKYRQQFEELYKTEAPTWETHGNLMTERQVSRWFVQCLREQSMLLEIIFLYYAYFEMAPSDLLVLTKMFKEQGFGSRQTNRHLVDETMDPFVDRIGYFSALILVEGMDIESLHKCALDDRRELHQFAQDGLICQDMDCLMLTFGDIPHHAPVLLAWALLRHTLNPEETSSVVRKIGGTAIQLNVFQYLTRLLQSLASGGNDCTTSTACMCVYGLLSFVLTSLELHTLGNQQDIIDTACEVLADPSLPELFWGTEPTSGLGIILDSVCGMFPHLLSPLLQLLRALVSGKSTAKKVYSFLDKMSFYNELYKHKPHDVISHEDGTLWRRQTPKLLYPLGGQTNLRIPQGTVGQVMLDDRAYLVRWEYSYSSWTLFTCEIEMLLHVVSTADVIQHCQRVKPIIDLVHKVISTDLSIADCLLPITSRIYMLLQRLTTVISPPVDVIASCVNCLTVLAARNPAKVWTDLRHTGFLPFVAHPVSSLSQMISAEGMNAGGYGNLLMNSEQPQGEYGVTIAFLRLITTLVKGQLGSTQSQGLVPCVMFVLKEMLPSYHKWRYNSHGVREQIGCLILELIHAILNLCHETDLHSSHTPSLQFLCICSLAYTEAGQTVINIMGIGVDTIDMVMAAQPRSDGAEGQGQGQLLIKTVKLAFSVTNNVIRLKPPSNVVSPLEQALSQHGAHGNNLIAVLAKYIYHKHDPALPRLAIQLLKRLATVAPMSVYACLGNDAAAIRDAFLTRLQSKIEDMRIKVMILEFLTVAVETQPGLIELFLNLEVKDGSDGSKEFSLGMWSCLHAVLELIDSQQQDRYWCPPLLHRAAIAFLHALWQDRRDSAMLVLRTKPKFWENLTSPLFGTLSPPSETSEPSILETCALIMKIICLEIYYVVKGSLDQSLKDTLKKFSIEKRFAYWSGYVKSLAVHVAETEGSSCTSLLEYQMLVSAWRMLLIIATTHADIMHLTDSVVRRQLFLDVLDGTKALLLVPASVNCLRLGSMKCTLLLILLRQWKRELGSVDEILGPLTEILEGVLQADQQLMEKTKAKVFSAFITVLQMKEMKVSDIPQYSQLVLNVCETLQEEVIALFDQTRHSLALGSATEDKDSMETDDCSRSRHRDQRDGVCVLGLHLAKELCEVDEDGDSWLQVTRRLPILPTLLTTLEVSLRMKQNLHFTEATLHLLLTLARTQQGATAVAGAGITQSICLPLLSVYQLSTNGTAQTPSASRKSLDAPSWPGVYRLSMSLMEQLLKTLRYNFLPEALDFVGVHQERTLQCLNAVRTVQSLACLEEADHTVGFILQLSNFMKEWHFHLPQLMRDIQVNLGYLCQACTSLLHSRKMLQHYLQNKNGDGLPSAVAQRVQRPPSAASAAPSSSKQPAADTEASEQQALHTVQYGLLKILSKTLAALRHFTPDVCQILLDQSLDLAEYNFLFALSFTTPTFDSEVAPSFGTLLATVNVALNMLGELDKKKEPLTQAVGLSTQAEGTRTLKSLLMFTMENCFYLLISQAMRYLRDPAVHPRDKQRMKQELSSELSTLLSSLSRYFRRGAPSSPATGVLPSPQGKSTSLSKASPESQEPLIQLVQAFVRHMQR
UniProt P00156, sequence (P00156 whole entry, looked up): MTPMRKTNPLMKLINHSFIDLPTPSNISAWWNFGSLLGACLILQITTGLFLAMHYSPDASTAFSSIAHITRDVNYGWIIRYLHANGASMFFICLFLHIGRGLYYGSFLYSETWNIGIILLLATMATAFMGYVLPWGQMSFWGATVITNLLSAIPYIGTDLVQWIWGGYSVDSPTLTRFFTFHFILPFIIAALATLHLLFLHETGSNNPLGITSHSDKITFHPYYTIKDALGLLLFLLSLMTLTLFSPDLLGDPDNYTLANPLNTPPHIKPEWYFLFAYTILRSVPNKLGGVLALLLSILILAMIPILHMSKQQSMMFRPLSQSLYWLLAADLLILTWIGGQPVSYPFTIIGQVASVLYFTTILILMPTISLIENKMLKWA
UniProt Q9BPX3, sequence (Q9BPX3 whole entry, looked up): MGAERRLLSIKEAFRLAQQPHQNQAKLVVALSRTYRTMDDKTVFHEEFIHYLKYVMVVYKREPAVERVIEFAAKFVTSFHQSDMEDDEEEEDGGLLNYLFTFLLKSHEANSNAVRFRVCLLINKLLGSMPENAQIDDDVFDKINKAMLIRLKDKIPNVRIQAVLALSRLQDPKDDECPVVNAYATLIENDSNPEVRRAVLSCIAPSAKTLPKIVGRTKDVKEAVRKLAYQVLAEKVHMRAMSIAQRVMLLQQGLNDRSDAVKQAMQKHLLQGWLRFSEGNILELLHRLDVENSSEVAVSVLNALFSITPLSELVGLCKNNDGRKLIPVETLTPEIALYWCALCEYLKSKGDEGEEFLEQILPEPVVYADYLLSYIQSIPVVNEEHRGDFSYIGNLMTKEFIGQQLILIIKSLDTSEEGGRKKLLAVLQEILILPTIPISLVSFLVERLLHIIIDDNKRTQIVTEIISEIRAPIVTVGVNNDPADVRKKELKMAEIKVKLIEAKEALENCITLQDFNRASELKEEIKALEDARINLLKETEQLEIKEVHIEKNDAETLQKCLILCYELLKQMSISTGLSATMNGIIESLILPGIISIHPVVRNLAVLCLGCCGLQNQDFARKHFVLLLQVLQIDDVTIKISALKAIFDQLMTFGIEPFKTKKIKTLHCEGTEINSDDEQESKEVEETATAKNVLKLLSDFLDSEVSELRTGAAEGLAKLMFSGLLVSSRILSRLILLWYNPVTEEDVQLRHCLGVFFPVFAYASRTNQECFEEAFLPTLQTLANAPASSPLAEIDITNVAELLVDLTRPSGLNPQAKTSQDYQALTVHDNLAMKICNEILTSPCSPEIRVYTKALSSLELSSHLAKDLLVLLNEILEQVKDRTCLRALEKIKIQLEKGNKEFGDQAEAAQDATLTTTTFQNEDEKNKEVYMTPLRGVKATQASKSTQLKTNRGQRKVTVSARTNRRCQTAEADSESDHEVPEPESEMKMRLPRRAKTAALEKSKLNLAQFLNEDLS
UniProt Q13330, sequence (Q13330 whole entry, looked up): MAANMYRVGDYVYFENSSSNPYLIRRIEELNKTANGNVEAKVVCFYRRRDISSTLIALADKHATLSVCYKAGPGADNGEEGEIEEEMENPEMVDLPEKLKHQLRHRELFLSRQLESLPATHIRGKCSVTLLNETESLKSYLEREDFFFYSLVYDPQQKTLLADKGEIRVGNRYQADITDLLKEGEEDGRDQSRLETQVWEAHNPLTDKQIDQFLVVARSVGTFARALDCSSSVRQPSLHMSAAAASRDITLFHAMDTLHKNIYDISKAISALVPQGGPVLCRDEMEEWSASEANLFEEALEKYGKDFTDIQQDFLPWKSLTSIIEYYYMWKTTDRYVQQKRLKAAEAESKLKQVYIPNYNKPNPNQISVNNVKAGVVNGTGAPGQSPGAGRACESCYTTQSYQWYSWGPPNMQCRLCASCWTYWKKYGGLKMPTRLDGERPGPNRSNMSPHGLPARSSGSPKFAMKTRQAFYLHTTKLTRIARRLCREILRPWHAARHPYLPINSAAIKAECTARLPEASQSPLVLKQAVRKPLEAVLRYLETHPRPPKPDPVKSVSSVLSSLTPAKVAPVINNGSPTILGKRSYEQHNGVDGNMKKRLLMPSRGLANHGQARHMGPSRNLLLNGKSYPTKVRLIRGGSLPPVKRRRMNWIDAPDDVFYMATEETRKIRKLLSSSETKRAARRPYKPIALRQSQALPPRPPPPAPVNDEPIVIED

Target	log2 fold change (alvocidib)	log2 fold change (Tubastatin A)	log2 fold change [1]	log2 fold change (defactinib)	log2 fold change [2]	log2 fold change (encorafenib)	log2 fold change [3]	log2 fold change (alisertib)	log2 fold change [4]	log2 fold change (gefitinib)	log2 fold change (lapatinib)	log2 fold change (pictilisib)	log2 fold change (crizotinib)	log2 fold change [5]	log2 fold change (duvelisib)	log2 fold change (gandotinib)	log2 fold change (tozasertib)	log2 fold change (doramapimod)	log2 fold change (bafetinib)	log2 fold change [6]
MTOR (UniProt P42345)	-0.054	-0.118	-0.038	0.01	-0.025	0.016	0.014	0.006	0	-0.039	-0.008	-0.016	-0.068	-0.042	0.021	-0.079	0.018	0.055	-0.015	0.053
NBEAL2 (UniProt Q6ZNJ1)	0.031	-0.141	-0.005	0.022	0.033	0.003	-0.029	-0.053	-0.009	0.01	-0.065	-0.016	-0.069	-0.006	0.04	-0.157	0.02	0.008	-0.056	0.072
NLRP2 (UniProt Q9NX02)	0.034	-0.227	0	0.024	-0.044	0.034	-0.239 (active)	-0.025	0	-0.012	0.004	-0.025	-0.029	0.091	0.005	-0.049	0.005	0.051	-0.023	-0.018
NTMT1 (UniProt Q9BV86)	0.047	-0.175	0.018	0.065	0.023	-0.006	0.166	-0.007	-0.016	0.057	-0.008	-0.008	-0.009	0.079	-0.026	-0.113	-0.041	0.025	0.025	-0.045
OGFOD2 (UniProt Q6N063)	0.029	0.033	0.059	0.015	-0.125	-0.054	0.223 (active)	0.009	-0.014	-0.065	0.034	-0.031	-0.017	-0.029	0.045	-0.016	0.019	-0.013	-0.09	0.032
ORC2 (UniProt Q13416)	0.034	-0.161	0.038	0.034	-0.008	0.018	0.094	0.012	-0.002	-0.011	0.016	-0.049	-0.074	0.063	-0.068	-0.087	-0.017	-0.007	-0.034	0.011
MTA3 (UniProt Q9BTC8)	-0.016	-0.013	0.019	0.044	-0.043	0.041	0.091	0.077	0.025	-0.059	0.006	0.026	-0.058	-0.022	0.001	-0.013	-0.008	0.002	-0.048	0.051
NUB1 (UniProt Q9Y5A7)	0.033	-0.095	0.037	-0.007	0.014	0.022	0.038	-0.012	-0.004	-0.049	-0.002	-0.022	0.012	0.009	-0.004	0.011	0.027	-0.023	-0.047	-0.002
NUP188 (UniProt Q5SRE5)	0.004	-0.049	-0.018	0.038	-0.016	-0.045	0.043	-0.007	0.025	0.011	-0.063	-0.04	-0.05	-0.024	0.004	-0.127	-0.012	-0.034	-0.031	0.039
NIFK (UniProt Q9BYG3)	0.009	-0.023	-0.023	0	0.095	0.039	-0.003	-0.073	-0.014	0.01	-0.004	-0.019	-0.033	-0.027	0.009	0	0.036	-0.009	-0.026	0.064
OSBP2 (UniProt Q969R2)	-0.211	0.047	-0.102	0.011	-0.032	0.04	-0.1	0.052	-0.033	0.011	0.003	0.024	-0.074	-0.666 (active)	0.116	0.194	-0.028	0.018	-0.037	0.23
NUMBL (UniProt Q9Y6R0)	-0.032	-0.103	-0.023	-0.218	0.023	0.189	-0.068	-0.064	0.044	0.09	0.01	0.111	0.066	0.018	0.162	0.176	0.036	0.247	0.041	0.036
NCAPG (UniProt Q9BPX3)	0.003	-0.113	0.011	0.024	0.01	-0.01	0.094	0.007	-0.01	0.003	-0.029	0	-0.074	-0.028	-0.007	-0.094	-0.011	0.026	-0.035	0.011
MTA1 (UniProt Q13330)	0.007	-0.045	0.013	0.008	-0.01	-0.005	0.098	-0.026	0.023	-0.023	-0.002	0	-0.008	0.001	-0.059	-0.067	-0.002	-0.009	0.023	0.017
MRPS18A isoform 2 (UniProt Q9NVS2)	0.18	-0.047	-0.156	-0.024	0.106	0.029	-0.037	0.041	-0.017	0.008	0.005	-0.046	-0.02	0.262	-0.133	-0.164	0.043	-0.005	0	-0.226
MT-CYB (UniProt P00156)	-0.326	0.078	-0.027	0.091	0.129	0.036	-0.093	-0.131	0.062	0.102	-0.054	-0.025	-0.126	-0.856 (active)	0.094	0.568 (active)	-0.074	-0.05	0.05	0.385
MYO1C (UniProt O00159)	0.029	-0.114	-0.057	0.052	-0.045	0.076	0.049	0.008	0.01	-0.02	-0.078	0.007	-0.09	0.027	0.075	-0.036	0.014	0.065	0.068	-0.023
NAT1 (UniProt P18440)	0.038	-0.087	-0.025	0.05	-0.046	-0.02	0.006	0.035	0.039	0.031	0.026	0.111	-0.227	-0.089	0.006	0.004	-0.048	0.058	0.006	0.083
NIT2 (UniProt Q9NQR4)	0.046	0.047	-0.003	-0.05	0.013	-0.032	0.082	0.012	0.019	-0.017	0.002	-0.048	-0.026	-0.008	0.011	-0.01	0.002	-0.023	0.011	-0.06
MSH6 (UniProt P52701)	-0.021	-0.17	0.009	0.012	-0.032	0.019	0.105	0.003	-0.011	-0.023	-0.004	-0.005	-0.076	-0.003	0.014	-0.087	0.013	0.037	-0.051	0.022
NEBL isoform 2 (UniProt O76041)	-0.079	0.07	0.012	0.011	0.023	0.009	-0.043	-0.024	-0.003	0.037	0.003	0.044	0.059	-0.135	-0.046	0.094	-0.018	-0.018	0.105	0.073
OAT (UniProt P04181)	-0.023	-0.016	-0.03	-0.016	-0.023	-0.022	0.091	0.036	0.006	0.008	-0.02	0.021	-0.034	-0.066	-0.025	0.063	0.01	-0.029	0	0.044
NFATC2 (UniProt Q13469)	-0.12	-0.118	0.021	-0.028	0.06	0.004	0.1	-0.047	-0.007	-0.025	-0.003	0.03	-0.021	0.085	-0.017	0.133	0	0.059	-0.02	0.117
NEXN (UniProt Q0ZGT2)	-0.102	-0.049	0.026	0.134	0.158	-0.096	0.044	0.004	-0.086	0.092	0.066	-0.137	–	-0.239	-0.088	0.172	-0.237	–	0.043	0.198
